About 1,100 (44%) of roughly 2,500 compounds were called active.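 How the source made its calls: active means inhibition above 50% at 4 µM in the single-point screen; inactive means inhibition of 50% or less.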 The set was probably picked from earlier hits. This is one part of the list.

The assay in a line: blockers of TNF-a NF-kB luciferase induction – cell-based, HEK293T NF-kB-Luc, luminescence, selectivity assay for NOD1/NOD2 signaling inhibitor project, primary screen (AID 1852). Particulars: TNF-a induced, 14 h, at 4 µM, stronger effect = higher value.
As a reminder, the inhibition is the relative decrease from the control value, in per cent. On to `C/C(=N\NC(=O)c1ccc(Br)cc1)C1C(=O)c2ccccc2C1=O`, for which the inhibition was -12.6% (inactive).

Turning to `Cc1ccc(C)c(N2CCN(C(=O)CCS(=O)(=O)c3ccc4c(c3)NC(=O)C(C)S4)CC2)c1` (configuration not stated), the inhibition is 74.4% (active).

As for `CCOc1ccc(S(=O)(=O)Nc2cc(SCC(=O)O)c(O)c3ccccc23)cc1`, the inhibition was 92.5% (active).

With `COc1ccccc1NC(=O)C1CCCN(S(=O)(=O)c2ccc3c(c2)CC(C)N3C(C)=O)C1` (configuration not stated), the inhibition is 47.2% (inactive).

As for `CC1Cc2ccccc2N1S(=O)(=O)c1cccc(C(=O)N2CCN(c3ncccn3)CC2)c1` (configuration not stated), the inhibition is 58.4% (active).

In the case of `O=C(CCCc1nc(-c2ccc(Cl)cc2)no1)NC1CCCC1`, the inhibition is 55.5% (active).

Consider `COc1ccc(-n2c(C)c([N+](=O)[O-])c3ccc(O)c(CN4CCCCC4)c32)cc1`, for which the inhibition was 28.8% (inactive).

Regarding `O=[N+]([O-])c1nn(-c2ccc3c(c2)OCCO3)n(O)c1=Nc1ccccc1`, the inhibition is 38% (inactive).

As for `COc1ccc(Cc2nc(-c3ccc(-n4cccc4)cc3)no2)cc1OC`, the inhibition was 48.8% (inactive).

Take `CCCc1cc(NC(=O)CCl)n(-c2ccccc2)n1`: the inhibition is 40.2% (inactive).

Consider `CCc1cc(C(=O)NC2CCCN(Cc3ccccc3F)C2)n(C)n1` (configuration not stated), for which the inhibition was 57.5% (active).

On to `Cc1cccc(CS(=O)(=O)c2ncc(Cl)c(C(=O)Nc3ccc(F)cc3)n2)c1`, for which the inhibition was 43% (inactive).

For the compound `O=C(O)c1cccc(S(=O)(=O)Nc2ccccc2Cc2ccccc2)c1`, the inhibition is 14.3% (inactive).

In the case of `Cc1sc2nc(C3CC3)nc(SCC(=O)N3CCc4ccccc4C3)c2c1C`, the inhibition was -10.4% (inactive).

Regarding `CCN(C(=O)c1cnc(N2CCN(c3ncccn3)CC2)c2ccccc12)c1cccc(Cl)c1`, the inhibition was 46.7% (inactive).

As to `CCCCN(C)S(=O)(=O)c1ccc(C(=O)Nc2nnc(-c3cccs3)o2)cc1`, the inhibition was 55.8% (active).

In the case of `CC1CCN(c2ccc(-c3cccc(NC(=O)C(F)(F)F)c3)nn2)CC1`, the inhibition is -170% (inactive).

For the compound `O=C(CN1CCN(c2cccc(Cl)c2)CC1)Nc1ccc(S(=O)(=O)N2CCOCC2)cc1`, the inhibition was 23.3% (inactive).

With `c1ccc(CC2CCN(c3ncnc4sccc34)CC2)cc1`, the inhibition was 42.7% (inactive).

In the case of `CN1C(=O)/C(=C/c2ccccc2Cl)Sc2ccc(C(=O)N3CCCC3)cc21`, the inhibition is 89% (active).

Turning to `C/C(=N\NC(=O)c1cc(C2CC2)nc2ccccc12)c1ccc(O)cc1O`, the inhibition was 66.6% (active).

For `CCN(CC)c1ccc(/C=C/c2ccc3ccc(OC)cc3[n+]2CC)cc1`, the inhibition is 38.2% (inactive).

As for `COc1ccc(C(C(=O)NC2CCCCC2)N(C(=O)CCl)c2ccc(Cl)cc2)cc1` (configuration not stated), the inhibition was 20.4% (inactive).

In the case of `COc1cc(C(=O)NCCOc2cc(C)ccc2C(C)C)cc(OC)c1OC`, the inhibition was 52.4% (active).

Regarding `Cc1ccc(-c2cc(C(=O)N/N=C/c3ccc([N+](=O)[O-])o3)c3ccccc3n2)o1`, the inhibition was 6.6% (inactive).

With `CN(C1=C(NC(=O)c2ccc(Cl)cc2)C(=O)c2ccccc2C1=O)c1ccccc1`, the inhibition was 21.3% (inactive).

As for `O=C(NC(=S)N1CCN(c2ccc(Cl)cc2[N+](=O)[O-])CC1)c1cccs1`, the inhibition is 53.9% (active).

As to `Cc1cc(F)ccc1S(=O)(=O)Nc1ccccc1C(=O)Nc1ccccc1-c1nc2ccccc2[nH]1`, the inhibition is 1.4% (inactive).

For `Cc1nc2ccccc2c(C)c1C(=O)c1ccc(F)cc1`, the inhibition was 66% (active).

For the compound `CS(=O)(=O)N1CCC(C(=O)Nc2cc(Cl)c(Cl)cc2Cl)CC1`, the inhibition was 30.2% (inactive).

For `O=C(Nc1sc2c(c1C(=O)O)CCCC2)c1ccccc1Cl`, the inhibition was 25% (inactive).

Take `O=C1C=C(c2ccccc2)C[C@H](c2cccs2)[C@H]1n1nnc([N+](=O)[O-])n1`: the inhibition was 35.8% (inactive).

With `COc1ccc2cc(C(N)=O)c(=Nc3ccc(C)cc3)oc2c1`, the inhibition is 62.3% (active).

For the compound `CC[n+]1cc(C)ccc1/C=C/c1ccc(N(C)C)cc1`, the inhibition is 57.1% (active).

As for `Cc1cc([N+](=O)[O-])ccc1-c1ccc(/C=N/NC(=O)c2ccc(Br)o2)o1`, the inhibition was -0.2% (inactive).

For the compound `O=C(Nc1ccc(Cl)c(Cl)c1)Nc1ccccc1NS(=O)(=O)c1cccs1`, the inhibition is 94.3% (active).

In the case of `Cc1nc([N+](=O)[O-])c(Br)n1CC(=O)c1ccc2ccccc2c1`, the inhibition is 25.6% (inactive).

`C(=N\c1ncnc2sccc12)/NOCc1ccccc1`: the inhibition was 28.6% (inactive).

For `COc1ccc2c(c1OC)C(=O)OC2Nc1nc(-c2ccccc2)cs1` (configuration not stated), the inhibition is 62.2% (active).

`Cn1c(O)c(N=NC(=S)Nc2ccccc2F)c2cc(S(=O)(=O)N3CCOCC3)ccc21`: the inhibition is 12.5% (inactive).

Take `N#C/C(=C\c1ccc(O)c([N+](=O)[O-])c1)c1nc2ccccc2s1`: the inhibition is 76.9% (active).

Turning to `CC[C@H]1CN2CCc3cc(OC)c(OC)cc3[C@@H]2C[C@@H]1C[C@H]1NCCc2cc(OC)c(OC)cc21`, the inhibition is 102% (active).

As for `O=C(N/N=C/c1cc(Cl)c(O)c(Cl)c1)c1cc2c(ccc3ccccc32)o1`, the inhibition was 42.9% (inactive).

Consider `COc1cc(/C=C/c2ccc3cccc(O)c3n2)cc(Cl)c1OC`, for which the inhibition is -19.5% (inactive).

Turning to `N=C1SCC(=O)N1c1ncc(Cc2ccccc2Cl)s1`, the inhibition was 97.5% (active).

For `CC(=O)c1c(C)[nH]c(C(=O)OCC(=O)Nc2ccc(C)cc2[N+](=O)[O-])c1C`, the inhibition is 79.4% (active).

Consider `Cc1ccccc1Oc1cc(-n2ncc(Cl)c(Cl)c2=O)ncn1`, for which the inhibition is 103% (active).

Take `CC1CCN(C(=O)c2ccc(S(=O)(=O)Cc3cccc(F)c3)c([N+](=O)[O-])c2)CC1`: the inhibition was 16.5% (inactive).

For the compound `CCN(CCn1cccn1)C(=O)CC1C(=O)NCCN1CCc1ccccc1` (configuration not stated), the inhibition was 50.2% (active).

As to `O=C(N/N=C/c1c(O)ccc2ccccc12)c1ccc(Br)o1`, the inhibition was 34.2% (inactive).

For the compound `CC(=O)c1cccc(Nc2ncnc3ccc(Br)cc23)c1`, the inhibition was 60.8% (active).

For the compound `O=[N+]([O-])c1ccc(Sc2nccn2Cc2ccccc2)c([N+](=O)[O-])c1`, the inhibition was -0.6% (inactive).

Consider `Cn1c(Sc2ccc(Br)cc2)c(C=O)c2ccccc21`, for which the inhibition is 48.7% (inactive).

As for `CSC(=S)N/N=C/c1ccc(Br)cc1`, the inhibition is 3.9% (inactive).

Regarding `Cc1ccccc1C(=O)N1CCN(c2ccc(NC(=O)c3ccc4c(c3)OCCO4)cc2)CC1`, the inhibition is -3.1% (inactive).

As to `CS(=O)(=O)c1ccc(S(=O)CC(=O)OCc2ccccc2)c([N+](=O)[O-])c1` (configuration not stated), the inhibition was 50.2% (active).

As to `Cc1ccc(-c2csc(N3CCC(NS(=O)(=O)c4ccc5c(c4)OCCO5)CC3)n2)cc1`, the inhibition was 48.7% (inactive).

For `Cc1cccc(CSc2cccc3cccnc23)c1`, the inhibition was 104% (active).

As for `COc1ccc(N(Cc2cc3cc(OC)ccc3[nH]c2=O)S(=O)(=O)c2ccc(NC(C)=O)cc2)cc1`, the inhibition is 16.3% (inactive).

In the case of `COc1cc(C(=O)Nc2ccc(-c3nc4cc(C)ccc4o3)c(O)c2)cc(OC)c1OC`, the inhibition was 13.8% (inactive).

Take `O=C(/C=C/c1ccc2c(c1)OCO2)Nc1nc(-c2ccccc2)cs1`: the inhibition was 103% (active).

As to `Cc1ccc(C)c(N2CCN(C(=O)C34CC5CC(C3)CC(n3nnc(C)n3)(C5)C4)CC2)c1`, the inhibition was 25.2% (inactive).

With `O=C1/C(=C\c2cccnc2)CN(Cc2ccccc2)C/C1=C\c1cccnc1`, the inhibition was 107% (active).

On to `COc1ccc(NC(=O)c2cc(-c3ccco3)nc3ccccc23)cc1S(=O)(=O)N1CCOCC1`, for which the inhibition was 45.6% (inactive).

On to `Cc1oc(-c2cccc3ccccc23)nc1CN1CCN(c2ncnc3ccccc23)CC1`, for which the inhibition is 43% (inactive).

With `COc1ccc(-n2c(Cc3cccn3C)nnc2SCC(=O)Nc2cccc(F)c2)cc1`, the inhibition is 59.1% (active).

With `CCCCNC(=S)Nc1ccc(C(F)(F)F)cc1`, the inhibition was -47.5% (inactive).

For the compound `COc1ccc(Nc2ncnc3ccc(Br)cc23)cc1OC`, the inhibition is 64.4% (active).

Turning to `Cn1nnnc1Sc1ncnc2scc(-c3ccccc3)c12`, the inhibition was 22.8% (inactive).

For `CC(C)(C)NC(=S)N/N=C/c1cc(Br)c(O)c(Br)c1`, the inhibition is 34.5% (inactive).

For `CCCn1c(SCC(=O)Nc2nc3c(s2)CCCC3)nc2c1c(=O)n(C)c(=O)n2C`, the inhibition was 71.4% (active).

For the compound `Cc1cccc2cc3c(N)c(C(=O)Nc4ccc(N5CCOCC5)cc4)sc3nc12`, the inhibition is 36.4% (inactive).

For `Cc1ccc(C)c(NC(=O)c2ccccc2NS(=O)(=O)c2cc([N+](=O)[O-])ccc2C)c1`, the inhibition was 75.8% (active).

Turning to `Cc1cc(C(=O)Nc2nc(-c3ccccn3)cs2)ccc1[N+](=O)[O-]`, the inhibition was -1% (inactive).

For `COCCN(CCOC)S(=O)(=O)c1ccc(C(=O)Nc2nc(C)c(C(C)=O)s2)cc1`, the inhibition was -3.7% (inactive).

As to `COc1ccccc1NC(=O)CSc1nc2sc(C)c(C)c2c(=O)n1C`, the inhibition was 26.3% (inactive).

For `Cc1cccc(Nc2nc(N)nc(CCl)n2)c1`, the inhibition was 25.3% (inactive).

For `COc1cc(/C=C/c2ccc3cccc(O)c3n2)ccc1O`, the inhibition was 105% (active).

`Cc1c(CCC(=O)O)c(=O)oc2cc3oc4c(c3cc12)CCCC4`: the inhibition was 48.7% (inactive).

Regarding `O=C1Nc2cc(C(=O)N3CCN(c4ccccn4)CC3)ccc2S/C1=C\c1ccccc1`, the inhibition is 3% (inactive).

`CCCCCCc1cc2cc(S(=O)(=O)c3ccc(Cl)cc3)c(=O)oc2cc1O`: the inhibition was 65.1% (active).

For `CCC1C(=NO)C(CC)C(c2ccccc2)NC1c1ccccc1` (configuration not stated), the inhibition is 32.5% (inactive).

Regarding `COc1ccc(-c2cn[nH]c2-c2ccc(OCc3ccc(F)cc3)cc2O)cc1OC`, the inhibition was 4.6% (inactive).

As to `Cc1ccc(NS(=O)(=O)c2ccc3c(c2)C(=O)c2ccccc2C3=O)c(C)c1`, the inhibition was 2.1% (inactive).

`Cc1c(C)c2ccc(OCC(=O)Nc3ccc(N4CCC(C)CC4)cc3)cc2oc1=O`: the inhibition is 94.7% (active).

Consider `CC(Sc1nnc2c(n1)[nH]c1ccccc12)C(=O)N(C)C1CCCCC1` (configuration not stated), for which the inhibition was 32.3% (inactive).

Turning to `CCN(c1ccc(C)cc1)S(=O)(=O)c1nnc(NC(=O)c2ccco2)s1`, the inhibition is 10.4% (inactive).

As to `O=C(c1ccc2c(c1)N(Cc1ccccc1)C(=O)c1ccccc1S2)N1CCCC1`, the inhibition was 34.7% (inactive).

Take `O=C(OCn1ncc(Cl)c(Cl)c1=O)c1cccc(C(F)(F)F)c1`: the inhibition was 43% (inactive).

Consider `Cc1ccccc1-n1nnnc1Sc1nnnn1-c1ccccc1`, for which the inhibition was 75.4% (active).

`O=[N+]([O-])c1ccc(O)c(/C=N\N=C2c3ccccc3-c3ccccc32)c1`: the inhibition was 77% (active).

On to `Cc1ccc(S(=O)(=O)N2CCN(CCC#N)CC2)cc1`, for which the inhibition was 44.4% (inactive).

The values are drawn from PubChem BioAssay AID1852 (Sanford-Burnham Center for Chemical Genomics, 2009).
